PubChem BioAssay

target: Albumin (Bos taurus) (UniProt P02769); experiment: bovine serum albumin binders on microarray, profiling panel, artefact control for SMM control protein annotation, biochemical, small-molecule microarray, Alexa647 label, 635/667 nm fluorescence (AID 1118); conditions: BSA-A647 binding, fluorescence 635 nm, higher = more signal;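 further: score merges 667 nm emission intensity and signal-to-noise per printed compound spot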
Sequence (P02769 whole entry, looked up): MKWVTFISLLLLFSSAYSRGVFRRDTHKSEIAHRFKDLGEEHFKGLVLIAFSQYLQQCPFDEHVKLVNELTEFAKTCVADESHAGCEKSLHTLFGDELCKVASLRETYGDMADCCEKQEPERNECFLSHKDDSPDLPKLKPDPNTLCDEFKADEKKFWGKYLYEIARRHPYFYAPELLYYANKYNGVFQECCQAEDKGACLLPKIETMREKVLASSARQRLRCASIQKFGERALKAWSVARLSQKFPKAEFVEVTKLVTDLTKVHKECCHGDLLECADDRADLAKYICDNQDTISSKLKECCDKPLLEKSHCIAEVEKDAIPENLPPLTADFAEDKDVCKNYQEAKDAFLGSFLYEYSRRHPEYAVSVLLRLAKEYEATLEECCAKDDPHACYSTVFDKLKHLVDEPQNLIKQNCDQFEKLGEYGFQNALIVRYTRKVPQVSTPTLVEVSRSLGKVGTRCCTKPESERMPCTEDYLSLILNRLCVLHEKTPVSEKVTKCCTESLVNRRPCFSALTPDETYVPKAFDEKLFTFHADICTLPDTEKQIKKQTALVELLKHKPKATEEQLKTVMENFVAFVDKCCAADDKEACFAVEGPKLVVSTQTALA

Q: Which composite z-score does the source give for `COCC#Cc1ccc([C@@H]2N[C@H](C(=O)O)CC[C@H]2C)cc1` here?
A: -0.202

Q: With `C#CCCCON=C1[C@H]2CCn3c(=O)n([C@@H](CC)c4ccccc4)c(=O)n3[C@H]2[C@H](O)[C@@H]2O[C@H]12` as the molecule, how does the composite z-score read?
A: 0.0481

Q: How did the composite z-score turn out when `O=C1CCCC=C1C(O)C1CCCCC1` (stereo unspecified) was run?
A: -0.0548

Q: For `C[C@@H](c1ccccc1)N1C(=O)[C@H]2[C@H]3[C@H](O)[C@H](O)CC(=NOC[C@@H](O)COCc4ccco4)[C@H]3CC[C@H]2C1=O`, which composite z-score is on record?
A: -0.0559

Q: `CCOC(=O)[C@H](CC(C)C)NC(=O)CCC1CC(OC(=O)NCCc2ccc(F)cc2)CC2(CCCC(COC(=O)NCc3cccc4ccccc34)O2)O1` (stereo partly specified) was tested. Which composite z-score did it give?
A: 0.426

Q: Which composite z-score does the source give for `COC(=O)[C@H](C)NC(=O)CCC1CC(OC(=O)NCCc2ccc(F)cc2)CC2(CCCC(COC(=O)NCCc3ccccc3OC)O2)O1` (stereo partly specified) here?
A: 0.335

Q: Which composite z-score does the source give for `CCOC(=O)CCN1C(=O)[C@H]2[C@H]3[C@H](O)[C@H](O)CC(=NOCC(C)C)[C@@H]3CC[C@H]2C1=O` here?
A: -0.0235

Q: `CC[C@@H](c1ccccc1)n1c(=O)n2n(c1=O)[C@H]1[C@H](O)[C@@H]3O[C@@H]3C(=NOCc3ccccc3)[C@H]1CC2` was tested. Which composite z-score did it give?
A: 0.536

Q: How did the composite z-score turn out when `COc1ccc(O[C@H]2C=C[C@@H](c3ccccc3)O[C@@H]2CON=C(C)CCN2CCCc3nc(C)c(C)cc32)cc1` was run?
A: 0.118

Q: For `COC(OC)[C@@H](C)[C@H](OC)[C@@H](C)[C@H](OC)c1ccccc1`, which composite z-score is on record?
A: -0.355

Q: `CC(CCN1CCc2nc(-c3ccccc3)c(-c3ccccc3)cc2C1)=NO[C@@H](C)c1cc(-c2c(C)cc(C)cc2C)no1` was tested. Which composite z-score did it give?
A: 0.554

Q: For `CO[C@H]1COC(=O)CCC[C@H](C)[C@H](OC)COC(=O)CC=C[C@@H]1C`, which composite z-score is on record?
A: -0.235

Q: With `COC(=O)[C@H](CCSC)NC(=O)CC=C[C@@H](C)CO` as the molecule, how does the composite z-score read?
A: -0.245

Q: For `C[C@H]1CC[C@@H](C(=O)O)N[C@@H]1c1cccc(N2CCCC2=O)c1`, which composite z-score is on record?
A: -0.0315

Q: `C#CCCCON=C1C[C@@H](O)[C@@H](O)[C@@H]2[C@@H]3C(=O)N([C@@H](C)c4ccccc4)C(=O)[C@@H]3CC[C@@H]12` was tested. Which composite z-score did it give?
A: 0.356

Q: Which composite z-score does the source give for `COC(=O)[C@H](C)NC(=O)CCC1CC(OC(=O)NCc2ccc3c(c2)OCO3)CC2(CCCC(COC(=O)NCc3ccccc3)O2)O1` (stereo partly specified) here?
A: -0.372

Q: For `CCOC(=O)CCN1C(=O)[C@H]2[C@H]3[C@H](O)[C@H](O)CC(=NNC(=O)OCC)[C@H]3CC[C@H]2C1=O`, which composite z-score is on record?
A: -0.898

Q: Which composite z-score does the source give for `CC(C)(C)N1C(=O)[C@H]2[C@@H]3C(=CC[C@H]2C1=O)C(=O)[C@H]1O[C@H]1[C@H]3O` here?
A: 0.0159

Q: Which composite z-score does the source give for `O=C1[C@H]2[C@H]3[C@H](O)[C@H](O)CC(=NO[C@@H]4O[C@H](CO)[C@@H](O)[C@H](O)[C@H]4O)[C@@H]3CC[C@H]2C(=O)N1C1CCCCC1` here?
A: -0.156

Q: `COc1ccc(COC(=O)NN=C2C[C@@H](O)[C@@H](O)[C@@H]3[C@@H]4C(=O)N([C@@H](C)c5ccccc5)C(=O)[C@@H]4CC[C@@H]23)cc1` was tested. Which composite z-score did it give?
A: 0.274

Q: How did the composite z-score turn out when `COc1ccc(COC(=O)NN=C2C[C@@H](O)[C@@H](O)[C@@H]3[C@@H]4C(=O)N(Cc5ccccc5)C(=O)[C@@H]4CC[C@@H]23)cc1` was run?
A: -0.0233

Q: `CC(C)[C@@H](OCc1ccccc1)[C@H](C)C=NO[C@@H](C)c1cn([C@H](CO)Cc2ccccc2)nn1` was tested. Which composite z-score did it give?
A: 0.449

Q: Which composite z-score does the source give for `CCOC(=O)[C@H](Cc1ccccc1)NC(=O)CCC1CC(OC(=O)NCc2ccc3c(c2)OCO3)CC2(CCCC(COC(=O)NCCOc3ccccc3)O2)O1` (stereo partly specified) here?
A: -0.245

Q: `COC(=O)[C@H](C)NC(=O)CCC1CC(OC(=O)NCc2ccc3c(c2)OCO3)CC2(CCCC(COC(=O)NCCCN3CCCC3=O)O2)O1` (stereo partly specified) was tested. Which composite z-score did it give?
A: 0.328

Q: How did the composite z-score turn out when `O=C(NN=C1C[C@@H](O)[C@@H](O)[C@@H]2[C@@H]3C(=O)N(Cc4ccc5c(c4)OCO5)C(=O)[C@@H]3CC[C@@H]12)OCc1ccccc1` was run?
A: 0.544

Q: For `CCN1C(=O)[C@H]2[C@H]3[C@H](O)[C@H](O)CC(=NOCC[C@@H]4C=C[C@H](OC(C)=O)[C@@H](COC(C)=O)O4)[C@@H]3CC[C@H]2C1=O`, which composite z-score is on record?
A: 0.541

Q: How did the composite z-score turn out when `COC(=O)[C@H](C)NC(=O)CCC1CC(OC(=O)NCc2ccc3c(c2)OCO3)CC2(CCCC(COC(=O)NCCC(C)C)O2)O1` (stereo partly specified) was run?
A: 0.492

Q: Which composite z-score does the source give for `CO[C@H]1COC(=O)CC=C[C@H](C)[C@H](OC)COC(=O)[C@@H](C)NC(=O)CC=C[C@@H]1C` here?
A: -0.487

Q: `O=C1C=C[C@@H](O)[C@@H]2[C@@H]3C(=O)N(Cc4ccccc4)C(=O)[C@@H]3CC[C@@H]12` was tested. Which composite z-score did it give?
A: 0.22

Q: `CCOC(=O)[C@H](Cc1ccccc1)NC(=O)CCC1CC(OC(=O)NCc2ccc3c(c2)OCO3)CC2(CCCC(COC(=O)NCCc3ccc(Cl)cc3)O2)O1` (stereo partly specified) was tested. Which composite z-score did it give?
A: 0.581

Q: With `COc1ccc(-c2cnnc(CCCn3ccnc3-c3ccccc3)n2)cc1` as the molecule, how does the composite z-score read?
A: 0.223

Q: With `CCOC(=O)NN=C1C[C@@H](O)[C@@H](O)[C@@H]2[C@@H]3C(=O)N(c4ccc(F)cc4F)C(=O)[C@@H]3CC[C@H]12` as the molecule, how does the composite z-score read?
A: 0.123

Q: `C#CCCCON=C1C[C@@H](O)[C@@H](O)[C@@H]2[C@@H]3C(=O)N(CC)C(=O)[C@@H]3CC[C@H]12` was tested. Which composite z-score did it give?
A: -0.0021

Q: With `C[C@H]1CC[C@@H](C(=O)O)N[C@@H]1c1ccc(C#Cc2ccccc2)cc1` as the molecule, how does the composite z-score read?
A: 0.213

Q: For `COC(=O)[C@H](C)NC(=O)CCC1CC(OC(=O)NCc2cccc3ccccc23)CC2(CCCC(COC(=O)NCc3ccccc3)O2)O1` (stereo partly specified), which composite z-score is on record?
A: -0.0725

Q: For `CC(=O)OC[C@H]1O[C@H](CC=NOC[C@@H](O)[C@H]2O[C@@H]3OC(C)(C)O[C@@H]3[C@H]2O)C=C[C@@H]1OC(C)=O`, which composite z-score is on record?
A: 0.846
